Where a name gives a salt, the structure may show the parent alone. A number with no mark means an inactive call.
What was measured:
Conditions in all cases: 20 µM
[1] = system: Haemophilus parainfluenzae; assay: growth AUC normalised to DMSO control (fraction of control); higher = less growth inhibition, active = hit call of the paper
In short: (§1)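 For the AUC endpoint, growth curves were integrated by the trapezoidal rule up to the exponential-to-stationary transition and normalised to DMSO controls on the same plate. The curves came from OD578 readings taken hourly for 24 h, in three biological replicates. Pathogens had been passaged anaerobically twice and inoculated at an OD578 of 0.01 into pre-reduced mGAM plates carrying 20 μM compound and 1% DMSO, sealed with breathable membranes. Medium for Haemophilus parainfluenzae also contained hemin and NAD.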

[2] = system: Salmonella enterica typhimurium; assay: as above
In short: as §1

Shigella flexneri = assay: as above
In short: as §1

Vibrio cholerae = assay: as above
In short: as §1

[3] = system: Yersinia pseudotuberculosis; assay: as above
In short: as §1

P. vulgatus RND KO = assay: growth AUC normalised to DMSO control (median) (fraction of control); higher = less growth inhibition, active = hit call of the paper
In short: (§2)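 Strains were passaged twice overnight without oxygen, then grown in mGAM in 96-well plates with each approved-drug library compound at 20 μM and 1% DMSO, starting at OD578 0.01. OD578 was read hourly for 24 h inside an anaerobic incubator. Curves were truncated at entry into stationary phase, and the trapezoidal-rule area under the curve was normalised to same-plate vehicle wells. The value is the median across three biological replicates.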

P. vulgatus WT = assay: as above
In short: as §2

[4] = system: S. enterica typhimurium WT; assay: as above
In short: as §2

[5] = system: S. enterica typhimurium tolC KO; assay: as above
In short: as §2
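For growth AUC normalised to DMSO control (median) in this document: active when median AUC fell below 0.1.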

O=c1[nH]c2ccccc2n1CCCN1CCC(n2c(=O)[nH]c3cc(Cl)ccc32)CC1 [Domperidone]
growth AUC normalised to DMSO control [1]: 1.02
growth AUC normalised to DMSO control [2]: 1.01
growth AUC normalised to DMSO control (Shigella flexneri): 0.985
growth AUC normalised to DMSO control (Vibrio cholerae): 1.03
growth AUC normalised to DMSO control [3]: 1
growth AUC normalised to DMSO control (P. vulgatus RND KO): 1
growth AUC normalised to DMSO control (P. vulgatus WT): 1
growth AUC normalised to DMSO control [4]: 1
growth AUC normalised to DMSO control [5]: 0.979

CCC1(c2cccc(O)c2)CCCCN(C)C1 (configuration not stated) [Meptazinol hydrochloride]
growth AUC normalised to DMSO control [1]: 0.961
growth AUC normalised to DMSO control [2]: 0.983
growth AUC normalised to DMSO control (Shigella flexneri): 0.948
growth AUC normalised to DMSO control (Vibrio cholerae): 0.974
growth AUC normalised to DMSO control [3]: 0.994
growth AUC normalised to DMSO control (P. vulgatus RND KO): 0.993
growth AUC normalised to DMSO control (P. vulgatus WT): 0.982
growth AUC normalised to DMSO control [4]: 0.998
growth AUC normalised to DMSO control [5]: 1

C[N+]1(C)[C@@H]2CC[C@H]1C[C@@H](OC(=O)C(CO)c1ccccc1)C2 (some centres not stated) [Methylatropine nitrate]
growth AUC normalised to DMSO control [1]: 1.05
growth AUC normalised to DMSO control [2]: 1.01
growth AUC normalised to DMSO control (Shigella flexneri): 1.03
growth AUC normalised to DMSO control (Vibrio cholerae): 1.02
growth AUC normalised to DMSO control [3]: 1
growth AUC normalised to DMSO control (P. vulgatus RND KO): 1.02
growth AUC normalised to DMSO control (P. vulgatus WT): 1.04
growth AUC normalised to DMSO control [4]: 0.999
growth AUC normalised to DMSO control [5]: 1.02

O=P1(N(CCCl)CCCl)NCCCO1 (configuration not stated) [Cyclophosphamide]
growth AUC normalised to DMSO control [1]: 1.04
growth AUC normalised to DMSO control [2]: 1.02
growth AUC normalised to DMSO control (Shigella flexneri): 1.01
growth AUC normalised to DMSO control (Vibrio cholerae): 1.04
growth AUC normalised to DMSO control [3]: 1.01
growth AUC normalised to DMSO control (P. vulgatus RND KO): 0.998
growth AUC normalised to DMSO control (P. vulgatus WT): 1
growth AUC normalised to DMSO control [4]: 1.01
growth AUC normalised to DMSO control [5]: 0.997

COc1ccc(C(=O)N2CCCC2=O)cc1 [Aniracetam]
growth AUC normalised to DMSO control [1]: 0.993
growth AUC normalised to DMSO control [2]: 1
growth AUC normalised to DMSO control (Shigella flexneri): 0.998
growth AUC normalised to DMSO control (Vibrio cholerae): 1.01
growth AUC normalised to DMSO control [3]: 0.972
growth AUC normalised to DMSO control (P. vulgatus RND KO): 0.996
growth AUC normalised to DMSO control (P. vulgatus WT): 1.01
growth AUC normalised to DMSO control [4]: 0.995
growth AUC normalised to DMSO control [5]: 0.997

C[C@]12CC[C@H](O)C[C@H]1CC[C@@H]1[C@@H]2CC[C@]2(C)[C@@H](C3=CC(=O)OC3)CC[C@]12O [Digitoxigenin]
growth AUC normalised to DMSO control [1]: 1
growth AUC normalised to DMSO control [2]: 1
growth AUC normalised to DMSO control (Shigella flexneri): 0.981
growth AUC normalised to DMSO control (Vibrio cholerae): 0.973
growth AUC normalised to DMSO control [3]: 0.995
growth AUC normalised to DMSO control (P. vulgatus RND KO): 0.989
growth AUC normalised to DMSO control (P. vulgatus WT): 0.968
growth AUC normalised to DMSO control [4]: 0.995
growth AUC normalised to DMSO control [5]: 1

CC(=O)NC1CCSC1=O (configuration not stated) [Citiolone]
growth AUC normalised to DMSO control [1]: 1.03
growth AUC normalised to DMSO control [2]: 1.01
growth AUC normalised to DMSO control (Shigella flexneri): 1
growth AUC normalised to DMSO control (Vibrio cholerae): 1.03
growth AUC normalised to DMSO control [3]: 0.985
growth AUC normalised to DMSO control (P. vulgatus RND KO): 1.03
growth AUC normalised to DMSO control (P. vulgatus WT): 1.04
growth AUC normalised to DMSO control [4]: 1
growth AUC normalised to DMSO control [5]: 1.01

S=C(NC1CCCCC1)N1CCC(c2cnc[nH]2)CC1 [Thioperamide maleate]
growth AUC normalised to DMSO control [1]: 0.976
growth AUC normalised to DMSO control [2]: 0.98
growth AUC normalised to DMSO control (Shigella flexneri): 0.957
growth AUC normalised to DMSO control (Vibrio cholerae): 0.97
growth AUC normalised to DMSO control [3]: 0.991
growth AUC normalised to DMSO control (P. vulgatus RND KO): 1
growth AUC normalised to DMSO control (P. vulgatus WT): 1.01
growth AUC normalised to DMSO control [4]: 0.997
growth AUC normalised to DMSO control [5]: 0.996

Oc1cc(Cl)ccc1Oc1ccc(Cl)cc1Cl [Triclosan]
growth AUC normalised to DMSO control [1]: 0.0433 (active)
growth AUC normalised to DMSO control [2]: 0.00977 (active)
growth AUC normalised to DMSO control (Shigella flexneri): 0.0073 (active)
growth AUC normalised to DMSO control (Vibrio cholerae): 0.184 (active)
growth AUC normalised to DMSO control [3]: 0.911
growth AUC normalised to DMSO control (P. vulgatus RND KO): 0.462
growth AUC normalised to DMSO control (P. vulgatus WT): 0.357
growth AUC normalised to DMSO control [4]: 0.00521 (active)
growth AUC normalised to DMSO control [5]: 0.00694 (active)

C=CCC1(CC(C)C)C(=O)NC(=O)NC1=O [Butalbital]
growth AUC normalised to DMSO control [1]: 0.978
growth AUC normalised to DMSO control [2]: 1
growth AUC normalised to DMSO control (Shigella flexneri): 0.999
growth AUC normalised to DMSO control (Vibrio cholerae): 1.02
growth AUC normalised to DMSO control [3]: 1
growth AUC normalised to DMSO control (P. vulgatus RND KO): 0.99
growth AUC normalised to DMSO control (P. vulgatus WT): 0.998
growth AUC normalised to DMSO control [4]: 0.992
growth AUC normalised to DMSO control [5]: 1.01

CN[C@@H]1[C@@H](O)[C@@H](O[C@@H]2[C@@H](O)[C@H](O[C@H]3O[C@H](CN)CC[C@H]3N)[C@@H](N)C[C@H]2N)OC[C@]1(C)O.CN[C@@H]1[C@@H](O)[C@@H](O[C@@H]2[C@@H](O)[C@H](O[C@H]3O[C@H]([C@@H](C)N)CC[C@H]3N)[C@@H](N)C[C@H]2N)OC[C@]1(C)O.CN[C@@H]1[C@@H](O)[C@@H](O[C@@H]2[C@@H](O)[C@H](O[C@H]3O[C@H]([C@@H](C)NC)CC[C@H]3N)[C@@H](N)C[C@H]2N)OC[C@]1(C)O [Gentamicine sulfate]
growth AUC normalised to DMSO control [1]: 0.864
growth AUC normalised to DMSO control [2]: 1
growth AUC normalised to DMSO control (Shigella flexneri): 1.02
growth AUC normalised to DMSO control (Vibrio cholerae): 1.04
growth AUC normalised to DMSO control [3]: 1.02
growth AUC normalised to DMSO control (P. vulgatus RND KO): 1.05
growth AUC normalised to DMSO control (P. vulgatus WT): 1.02
growth AUC normalised to DMSO control [4]: 1
growth AUC normalised to DMSO control [5]: 1

CN1[C@@H]2CC[C@H]1C[C@@H](OC(=O)[C@H](CO)c1ccccc1)C2 [(L) Hyoscyamine]
growth AUC normalised to DMSO control [1]: 0.945
growth AUC normalised to DMSO control [2]: 0.983
growth AUC normalised to DMSO control (Shigella flexneri): 1.04
growth AUC normalised to DMSO control (Vibrio cholerae): 1.05
growth AUC normalised to DMSO control [3]: 1.01
growth AUC normalised to DMSO control (P. vulgatus RND KO): 1
growth AUC normalised to DMSO control (P. vulgatus WT): 1
growth AUC normalised to DMSO control [4]: 1.01
growth AUC normalised to DMSO control [5]: 1

NC(=O)CN1CCCC1=O [Piracetam]
growth AUC normalised to DMSO control [1]: 0.975
growth AUC normalised to DMSO control [2]: 0.991
growth AUC normalised to DMSO control (Shigella flexneri): 0.957
growth AUC normalised to DMSO control (Vibrio cholerae): 0.992
growth AUC normalised to DMSO control [3]: 0.993
growth AUC normalised to DMSO control (P. vulgatus RND KO): 0.989
growth AUC normalised to DMSO control (P. vulgatus WT): 0.982
growth AUC normalised to DMSO control [4]: 0.984
growth AUC normalised to DMSO control [5]: 0.996

— the supplement of paper PMC12350171
